Source: PubChem (National Center for Advancing Translational Sciences (NCATS))
HT1080 IDH1KD tx: HT-1080 IDH1 knockdown cell toxicity (counter line) | HT-1080 IDH1 knockdown viability, ATP luminescence, 48 h | 360,000 tested, 2% active | Potency, µM (series often up to 46.1 µM), for inactives: at the highest dose activity, negative = toxicity, actives largely listed as cytotoxic;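 also: potency is read from the fitted curve at half-maximal effect; 0% = DMSO wells and -100% = cell-free medium wells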
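% activity derives from luminescence (CellTiter-Glo), normalised to DMSO and no-cell wells. HT-1080-IDH1KD cells, 750/well, had 48 h compound exposure at 37 °C.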
DT40 TDP1 CPT: DT40-hTDP1 cell growth loss with CPT. chicken DT40 Tdp1-/-;hTDP1 cells + 20 nM CPT, ATP luminescence, 48 h. Potency, µM (series often up to 46.2 µM), without a hit: at the highest dose activity change, negative = growth inhibition, hits mostly inhibitors. 420,000 tested, 12% active; also: potency is read from the fitted curve at half-maximal effect; nearly all actives have a fitted effect of over 55% in size
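Chicken DT40 Tdp1-/- cells stably complemented with human TDP1 were seeded at 400 cells/well in medium containing 20 nM camptothecin, exposed to pin-transferred compounds, and grown at 37 °C for at least 48 hr. Viability was read as ATP luminescence.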
IL-1B inflam inh: inhibitors of inflammasome signaling (IL-1 beta secretion); THP-1 LPS/ATP IL-1B secretion, AlphaLISA, 16 h; active compounds read low; activity change, % at 57.5 µM; 360,000 tested, 4.7% active; AID 743279; in the data active = activity change below about -50%; inconclusive = mostly about -30% to -49%
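Secreted IL-1B measured by AlphaLISA bead assay after 16 h compound exposure of THP-1 cells; compounds (final up to 57.5 uM) added 1 h before LPS (250 ng/mL) and ATP (1.25 mM) stimulation; lower signal means less secretion.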
HT1080-NT tox: kills 2HG-producing HT-1080-NT fibrosarcoma cells; HT-1080-NT fibrosarcoma viability, CellTiter-Glo ATP luminescence, 48 h; Potency, µM (titrated, usually from 46.1 µM), inactives show at the top dose activity, negative = less viability, hits mostly cytotoxic; 360,000 tested, 1.6% active; AID 686970;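 also: NT is the 2HG producing partner of a matched IDH1 knockdown line; potency is read from the fitted curve at half-maximal effect; 0% = DMSO-treated cells and -100% = media-only wells without cells; nearly all actives have a fitted effect of over 55% in size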
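Fibrosarcoma NT cells, 750 per well in 5% FBS RPMI, were exposed to compound for 48 hours. Viability: CellTiter-Glo luminescence.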
DT40 TDP1 no CPT: qHTS for Inhibitors of human tyrosyl-DNA phosphodiesterase 1 (TDP1): qHTS in cells in absence of CPT; 420,000 tested, 15% active; DT40 Tdp1-/- hTDP1 cells, no CPT, ATP luminescence, 48 h; AID 686978, 2013; Potency, µM (titrated, usually from 46.2 µM), for the others: at the top dose activity change, negative = growth inhibition, usual class: inhibitors; also: potency is read from the fitted curve at half-maximal effect; nearly all actives have a fitted effect of over 55% in size
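A cellular qHTS used chicken DT40 cells lacking endogenous Tdp1 but carrying stably transfected human TDP1. Compounds were applied without camptothecin, and cell growth kinetics were judged by ATP-dependent luminescence after ≥48 hr.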
* hit, by the source's call; ? = inconclusive; . = no result shown; ! = a repeat was not active. Most compounds without a hit are left out; they make up all but 19% or so of the library. Unless noted, calls follow the shape of the dose curve; as a rule, active = well fitted curve in the direction sought with a large enough effect; inconclusive = small, poorly fitted or top-dose-only effect, or another doubt; inactive = no such curve, though single readings can be large; an effect the other way counts as inactive or inconclusive. Unless noted, % is scaled to controls: 0 for no effect and ±100 for the full control effect.

SMILES	HT1080 IDH1KD tx	DT40 TDP1 CPT	IL-1B inflam inh	HT1080-NT tox	DT40 TDP1 no CPT
CCOc1cc(/C=N/NC(=O)c2cc(-c3cccnc3)nc3ccccc23)ccc1O	-2.3%	-28.5%	21.2	-6.8%	6.51µM*
CCC(C)NC(=O)c1ccc2nc(-c3ccc(OC)c(OC)c3)c(-c3ccc(OC)c(OC)c3)nc2c1 (stereo not drawn)	-1.5%	14.6µM*	-25.6	-8.8%	?
O=C(CC1SC(=O)N(c2ccccc2)C1=O)Nc1ccc(Br)cc1 (stereo not drawn)	7.0%	2.59µM*	4.2	11.7%	5.8µM*
COc1ccc(N2CC(C(=O)N/N=C/c3c[nH]c4ccccc34)CC2=O)cc1 (stereo not drawn)	-0.8%	14.0%	14.0	0.5%	-10.7%
COc1ccc(C(=O)c2sc3nc(C)cc(-c4cccs4)c3c2N)cc1OC	2.8%	?	-79.8*	-3.6%	23.1µM*
Brc1ccccc1-n1nnc(-c2cnc3ccccc3c2)n1	-8.7%	?	-17.9	-10.6%	18.4µM*
COc1ccc(Br)cc1/C=C/C(=O)NC(=S)Nc1ccc(CN2CCOCC2)cc1	9.1%	16.4µM*	-2.9	6.0%	16.4µM*
COc1ccc(-c2[nH]ncc2/C=N/NC(=O)c2ccc(Br)cc2)c(OC)c1	-12.3%	8.1%	-9.4	-4.4%	-25.8%
CC(O)CNc1nc2ccccc2n1-c1ncnc2sc3c(c12)CCC3 (stereo not drawn)	?	16.4µM*	?	?	29.1µM*
O=C1/C(=C\c2cc([N+](=O)[O-])ccc2O)SC(=S)N1Cc1ccc(Cl)cc1	23.1µM*	16.4µM*	-10.1	23.1µM*	3.66µM*
CC1CCN(C(=O)Cn2cc(SCc3ccccc3)c3ccccc32)CC1	.	20.6µM*	.	.	16.4µM*
CC1CCN(C(C(=O)Nc2ccc(C(C)C)cc2)c2ccc3c(c2)OCO3)CC1 (stereo not drawn)	-14.6%	?	-17.8	-1.0%	?
CCc1cccc(NC(=O)CNS(=O)(=O)c2ccc3nc(C)sc3c2)c1	.	-5.9%	.	.	-28.8%
CC(=O)c1ccc(OCCCC(=O)NC2CCCc3ccccc32)cc1 (stereo not drawn)	-9.6%	?	-1.5	-2.4%	?
CC1=Nc2cccc3cccc(c23)N1	-12.0%	?	-11.2	-11.8%	23.1µM*
O=C(c1cc(COc2c(F)cccc2F)on1)N1CCC(c2ccncc2)CC1	-25.7%	9.2µM*	?	?	9.2µM*
C/C(=N\NC(=O)CN(c1ccc(Oc2ccccc2)cc1)S(C)(=O)=O)C(C)(C)C	-0.1%	-16.2%	3.2	3.0%	-19.3%
COc1ccc(S(=O)(=O)N2CCC[C@H]2C(=O)N2CCC[C@H]2C(=O)N[C@@H](C)c2ccccc2)cc1C	-15.6%	?	24.3	6.0%	?
Cc1ccc(NC(=O)CSc2ncc3c(n2)-c2ccc(Cl)cc2N(C)S3(=O)=O)cc1F	.	23.1µM*	.	.	?
c1ccc(-c2nc(N3CCCCC3)nc3ccccc23)cc1	-12.5%	-22.8%	0.0	-8.1%	10.1%
O=C(Nc1ccc(Cl)c(C(F)(F)F)c1)C1Cc2c(-c3ccccc3)ccnc2O1 (stereo not drawn)	?	?	-1.3	?	?
O=C(Nc1ccncc1)c1ccc(Br)cc1	2.2%	?	-15.1	3.2%	5.17µM*
CCN(CC)S(=O)(=O)c1ccc(OC(C)C)c(NC(=O)C2=COCCO2)c1	7.4%	?	5.3	-0.8%	?
CC1CCc2c(sc(NC(=O)c3cc(-c4ccc(F)cc4)on3)c2C(N)=O)C1 (stereo not drawn)	.	-7.2%	.	.	-1.4%
COC(=O)c1ccccc1-c1ccc(/C=N/NC(=O)c2cc3ccccc3o2)o1	-2.4%	?	-13.2	-2.1%	14.6µM*
SMILES	HT1080 IDH1KD tx	DT40 TDP1 CPT	IL-1B inflam inh	HT1080-NT tox	DT40 TDP1 no CPT
CCOC(=O)N1CCN(C(=O)COc2cc(=O)n(C)c3ccccc23)CC1	-2.6%	-7.0%	-14.5	-2.5%	-1.7%
COc1ccc(/C=N/NC(=O)c2cc3c(OC)ccc(OC)c3[nH]2)cc1O	0.411µM*	0.366µM*	-27.0	2.31µM*	0.206µM*
Cc1ccc(C(=O)N2CCN(c3ccc(NC(=O)COc4ccccc4C)cc3)CC2)cc1	-28.4%	4.11µM*	-64.0*	-22.2%	5.17µM*
COc1ccccc1CN(C)C[C@@H]1OCc2cnnn2CCCC(=O)N([C@@H](C)CO)C[C@H]1C	-0.8%	1.0%	8.8	-1.9%	-9.4%
Cc1cc(C(=O)Nc2ccncc2)ccc1[N+](=O)[O-]	4.6%	?	-3.6	10.1%	14.6µM*
CCN1C(=O)C(CC(=O)Nc2ccc(OC)cc2)N(CCc2ccc(F)cc2)C1=S (stereo not drawn)	?	20.6µM*	-63.7*	?	16.4µM*
COc1cccc(/C=N/NC(=O)Cn2cnc3c2c(=O)n(C)c(=O)n3C)c1	7.0%	29.1µM*	16.7	16.8%	?
CC(=O)Nc1cccc(OCCOc2cccc([N+](=O)[O-])c2)c1	-2.7%	-20.4%	3.2	-4.1%	-31.9%
O=C(NCc1ccc(Cl)cc1)c1ccc(-c2ccc(F)c(F)c2)c2ccoc12	-2.1%	?	.	-5.1%	?
Cc1ccc(NC(=S)N(C)Cc2cn(C)c3ccccc23)cc1	?	16.4µM*	5.3	-18.2%	?
CCn1c(SCC(=O)NCc2ccccc2)nc2c(c1=O)SC(C)C2 (stereo not drawn)	0.2%	6.3%	12.7	-13.5%	-24.3%
CCCCOCCCNC(=O)C[C@@H]1C[C@@]2(C(=O)OCC)CCC=C2N(Cc2cccc3ccccc23)C1=O	?	20.6µM*	-67.4*	?	18.4µM*
COc1cc(/C=C/C(=O)c2ccc3c(c2)OCCO3)cc(Br)c1OCC(=O)N(C)C	3.66µM*	8.2µM*	-104.1*	4.61µM*	7.31µM*
CC1CCN(S(=O)C23CC4CC(CC(C4)C2)C3)CC1 (stereo not drawn)	-5.3%	26.1%	14.7	-1.7%	?
CCOc1ccccc1/C=C(\C#N)C(=O)NC1CC1	-3.5%	-19.3%	0.0	-3.5%	-17.5%
Cc1ccc(CNc2nnc(C)c3nnn(Cc4ccc(F)cc4)c23)cc1	.	?	.	.	1.8%
Cc1ccc(NNc2c(C)nc3ccccc3nc2=O)cc1	-0.9%	-4.3%	?	-9.8%	-26.1%
Cc1ccc2ncnc(NCc3ccco3)c2c1	.	7.08µM*	.	.	4.47µM*
